Screens from PubChem.
Rows were chosen to be rich in hits. Some 0.81% of all compounds tested hit in one or more screens of this group.
SRC3 inh = human NCOA3 inhibition. 360,000 tested, 0.17% active. HEK293 GAL4-SRC3 luciferase reporter, luminescence. inhibition, % at 3.6 µM;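 active = inhibition above a per-campaign cutoff, the mean of all compounds plus 3 SD, cut at about 60% in these data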;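 note: 0% = DMSO-treated cells and 100% = gossypol-treated cells at 36 µM; higher means less SRC3-driven luciferase light from the GAL4 reporter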
NCOA2 inhibitor = human SRC2 (NCOA2) inhibition; AID 651957; Q15596; 370,000 tested, 0.17% active; inhibition, % at 9 µM; HEK293 GAL4-SRC2 luciferase reporter, luminescence;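 active = inhibition above the mean inhibition of all tested compounds plus 3 SD, set per campaign, cut at about 52% in these data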;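 note: 0% = DMSO treated cells and 100% = cells given Gossypol at 36 µM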
SRC1 inh = human NCOA1 inhibition. Q15788. HEK293 GAL4-SRC1 luciferase reporter, luminescence. inhibition, % at 3.6 µM. 360,000 tested, 0.12% active;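 active = inhibition above the campaign mean plus 3 SD, with each screening campaign given its own cutoff, cut at about 60% in these data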;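 note: 0% = DMSO treated cells and 100% = gossypol at 36 µM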
Target sequence (Q15788 whole entry, looked up, the tested form may be a part): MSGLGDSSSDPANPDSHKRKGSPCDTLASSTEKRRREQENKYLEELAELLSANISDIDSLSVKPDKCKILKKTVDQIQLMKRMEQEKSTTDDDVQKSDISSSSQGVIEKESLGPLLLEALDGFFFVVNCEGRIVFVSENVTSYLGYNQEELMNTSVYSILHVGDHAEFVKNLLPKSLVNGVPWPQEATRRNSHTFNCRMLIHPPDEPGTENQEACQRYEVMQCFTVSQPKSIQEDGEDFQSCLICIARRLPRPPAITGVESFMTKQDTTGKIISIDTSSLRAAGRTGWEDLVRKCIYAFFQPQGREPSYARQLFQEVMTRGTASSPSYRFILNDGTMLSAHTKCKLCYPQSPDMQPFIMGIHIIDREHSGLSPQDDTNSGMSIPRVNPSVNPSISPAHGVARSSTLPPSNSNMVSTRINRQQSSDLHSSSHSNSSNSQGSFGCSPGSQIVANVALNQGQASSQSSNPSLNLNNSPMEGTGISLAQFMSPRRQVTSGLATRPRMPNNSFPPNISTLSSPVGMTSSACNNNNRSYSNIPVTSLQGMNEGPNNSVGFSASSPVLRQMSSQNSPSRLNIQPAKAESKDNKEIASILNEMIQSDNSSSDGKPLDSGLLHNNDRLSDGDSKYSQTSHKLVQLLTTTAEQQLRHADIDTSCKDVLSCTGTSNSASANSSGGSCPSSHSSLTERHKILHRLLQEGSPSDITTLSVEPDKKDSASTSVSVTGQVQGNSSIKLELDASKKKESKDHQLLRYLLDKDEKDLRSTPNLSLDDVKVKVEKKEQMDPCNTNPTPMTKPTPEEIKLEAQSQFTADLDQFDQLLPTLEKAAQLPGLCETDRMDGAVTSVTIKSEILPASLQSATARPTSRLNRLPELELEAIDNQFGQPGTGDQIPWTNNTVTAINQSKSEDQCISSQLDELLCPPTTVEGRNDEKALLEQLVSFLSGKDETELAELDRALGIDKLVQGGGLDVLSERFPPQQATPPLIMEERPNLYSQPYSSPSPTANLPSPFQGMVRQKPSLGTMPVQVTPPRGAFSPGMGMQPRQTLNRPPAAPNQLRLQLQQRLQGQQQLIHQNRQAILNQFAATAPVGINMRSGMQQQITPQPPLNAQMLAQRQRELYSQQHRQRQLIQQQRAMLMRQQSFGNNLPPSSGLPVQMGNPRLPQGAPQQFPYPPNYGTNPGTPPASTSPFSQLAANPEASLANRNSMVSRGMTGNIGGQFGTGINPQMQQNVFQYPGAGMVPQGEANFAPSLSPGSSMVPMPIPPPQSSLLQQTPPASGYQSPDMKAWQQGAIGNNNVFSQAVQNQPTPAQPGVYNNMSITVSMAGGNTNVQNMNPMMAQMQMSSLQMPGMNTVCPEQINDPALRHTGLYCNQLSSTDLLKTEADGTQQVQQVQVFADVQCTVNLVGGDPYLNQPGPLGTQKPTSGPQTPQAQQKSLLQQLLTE
NR2F2 inh = NR2F2 (human) inhibition, primary screen | 370,000 tested, 0.7% active | P24468 | HEK293T NGFI-A luciferase reporter, luminescence | inhibition, % at 8.6 µM;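 active = inhibition above a per-plate cutoff, mean inhibition of test wells between control levels plus 3 SD, cut at about 38% in these data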;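 note: cells cotransfected with COUP-TFII expression vector driving the NGFI-A reporter; 0% = median of COUP-TF2 test wells and 100% = reporter-only cells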
NR5A2 inv ag = NR5A2 inverse agonism in reporter assay | HEK293T StAR-luciferase reporter, LRH-1 transfected, 24 h | inhibition, % at 3.6 µM | 360,000 tested, 0.13% active | AID 602396;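 active = inhibition above the mean inhibition of all tested compounds plus 3 SD, cut at about 73% in these data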;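 note: 0% = DMSO wells and 100% = reporter-only cells lacking LRH-1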
Starred values were filed as active, the others as inactive; nt = no result given.

SMILES | SRC3 inh | NCOA2 inhibitor | SRC1 inh | NR2F2 inh | NR5A2 inv ag
CCN(CC)c1ccc(/C=N/NC(=O)c2nnn(-c3nonc3N)c2C(C)C)c(O)c1 | 77* | 43 | 51 | -40 | 26
C(=Cc1nc2ccccc2o1)c1ccc2c(c1)OCO2 | -98 | -23 | -105 | -24 | -129
Cn1c2c(c(=O)n(C)c1=O)C(C(F)(F)F)(C(F)(F)F)N=C(c1ccc(Cl)cc1)N2 | 77* | nt | 75* | nt | 98*
C[C@H]1CCC/C=C/[C@@H]2C[C@H](O)C[C@H]2[C@H](O)[C@H](S(=O)c2ccc(O)cc2)CC(=O)O1 (stereo partly drawn) | 63* | -30 | 2 | 51* | 79*
CC(C)(C)OC(=O)NCCCCCc1nnc(SCC(=O)Nc2cccc(Cl)c2)o1 | 6 | 12 | -16 | 26 | 12
CCCCN(Cc1ccc(C(=O)N[C@H](C(=O)O)C(C)C)cc1)C(=O)C(c1ccccc1)c1ccccc1 | -6 | 10 | -20 | -13 | -11
CCn1c(C)cc(C(=O)COC(=O)c2ccccc2[N+](=O)[O-])c1C | 93* | nt | 93* | nt | 95*
CCOC(=O)c1cccc(NC(=O)CN(C)S(=O)(=O)c2ccc(Cl)s2)c1 | nt | 0 | nt | 16 | nt
CN(C)CCOc1ccc2c(c1)C(=O)C(=Cc1ncc([N+](=O)[O-])n1C)C2 | 55 | 17 | 30 | -17 | 82*
O=C(COC(=O)c1ccco1)NCc1ccc(F)cc1 | 16 | -23 | -17 | 10 | 6
COc1ccc2c(n1)Sc1nc3ccccc3nc1N2 | -96 | 65* | -105 | 29 | -147
Cc1ccccc1OCCn1cc(C(=S)N2CCCC2)c2ccccc21 | 3 | -15 | 0 | 1 | -25
Cc1cc(/C=N/n2cnnc2)c(C)n1-c1ccc(OCc2ccccc2F)cc1 | -18 | -10 | -49 | -6 | -70
Cc1ccc(S(=O)(=O)N2CCCc3nc(-c4ccc(F)cc4)ccc32)cc1 | nt | -5 | nt | 5 | nt
O=C1C=CC(=C(c2ccc(O)cc2)c2ccc(O)cc2)C=C1 | 53 | 41 | 59 | 31 | 81*
N=c1c2c(-c3ccccc3)c(-c3ccccc3)n(Cc3ccccc3)c2ncn1CCCn1ccnc1 | 67* | -32 | 50 | 14 | 40
CC(=O)NC1C(=O)Nc2c1cccc2C(F)(F)F (stereo not drawn) | 2 | -48 | 1 | 9 | 19
COc1ccc(N2C(=O)c3ccccc3NC(=O)C2C(=O)NCc2ccco2)cc1 (stereo not drawn) | nt | 9 | nt | -1 | -3
COc1ccc(C(=O)NC=C2C(=O)OC(C)(C)OC2=O)cc1 | 18 | -25 | -23 | -1 | -2
COc1ccc(-c2cn[nH]c2-c2ccc(OC)cc2O)cc1 | 40 | 52* | 34 | 16 | 11
CNC(=O)c1cc2c(-c3ccccc3)nn(C)c2s1 | -7 | 11 | 4 | -29 | 20
CCC(=O)Nc1cccc(C(=O)/C=C/c2cc(Br)ccc2OC)c1 | 79* | 64* | 49 | 10 | 73*
CC(=O)O[C@@H](C[C@@H](C)C1=C2C[C@H](O)C3[C@@]4(C)CCC(=O)C(C)(C)C4CC[C@]3(C)[C@@]2(C)CC1)[C@H]1OC1(C)C (stereo partly drawn) | -1 | 28 | 12 | 13 | 7
CCCC(=O)N1CCN(c2ccc(NC(=O)c3cc4ccccc4o3)cc2Cl)CC1 | 76* | 41 | 46 | 36 | 36
N#CCCN(C(=S)NC(=O)C1CCCCC1)c1ccccc1F | -23 | 20 | -16 | 0 | 19
SMILES | SRC3 inh | NCOA2 inhibitor | SRC1 inh | NR2F2 inh | NR5A2 inv ag
CCCCC(=O)NC(c1ccccc1Cl)c1ccc2cccnc2c1O (stereo not drawn) | 73* | 32 | 54 | -8 | 60
CC(=O)NC(c1ccc(C(C)C)cc1)c1ccc2cccnc2c1O (stereo not drawn) | 82* | 35 | 68* | -25 | 90*
NC(=S)NN=Cc1nccc2c(C(F)(F)F)cccc12 | 91* | 25 | 87* | -55 | 93*
CCOC(=O)c1csc(NC(=O)C2CCCN(S(=O)(=O)c3ccccc3)C2)n1 (stereo not drawn) | nt | 9 | nt | 5 | nt
COc1ccc2c(c1)-c1c(ssc1=S)C(C)(C)N2 | 66* | 42 | 58 | 24 | 46
CCN(CC)S(=O)(=O)c1cccc(C(=O)N/N=C(\C)c2ccc(O)cc2O)c1 | 70* | 37 | -14 | 2 | -17
CCOC(=O)c1cc2sccc2n1CC(=O)OC(C)C | 11 | 1 | 0 | 3 | 28
Oc1ccccc1N=Nc1ccccc1O | 69* | 21 | 34 | -59 | 36
O=C(Nc1ccc(N2CCCCC2)cc1)c1ccccn1 | 71* | nt | 64* | nt | 60
Nc1ccc2oc(-c3cccc4ccccc34)nc2c1 | -18 | 55* | 3 | 37 | -13
